Hits are enriched below; roughly 32% of the tested compounds scored in any of these assays.
PostGolgi ctrl: growth inhibition of yeast control strain, primary screen, counter-screen for post-Golgi transport modulator project. efflux-deficient yeast background strain, growth absorbance A615, 16 h. inhibition, % at 10 µM. 5% of 98,000 active
CYP2C9 inh: blockers of cytochrome P450 2C9 activity – biochemical, luminescence, ADME assay, primary screen; inhibition, % at 5 µM; P11712; AID 777, 2007; CYP2C9 Supersomes, luciferin-H conversion; 20% of 96,000 active;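 active = blocking of liver enzyme CYP2C9 beyond about 50% at 5 µM, limit read from the data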
CYP2C9 activ: human CYP2C9 activators, primary screen, biochemical, luminescence. recombinant CYP2C9, luciferin-H conversion; hits give high values; factor 1 = untreated enzyme, 0 = blocked. activation factor at 5 µM. 1.4% of 96,000 active. Cytochrome P450 2C9 (Homo sapiens), P11712;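 active = activation factor of 2 or more for CYP2C9 at a 5 µM dose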;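 note: 0 = sulfaphenazole-blocked wells and 1 = vehicle-only wells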
CYP2C19 activ: human CYP2C19 activators, primary screen, biochemical, luminescence; recombinant CYP2C19, luciferin-H EGE luminescence; hits give high values; 0 = fully inhibited enzyme, 1 = untreated enzyme; activation factor at 5 µM; Cytochrome P450 2C19 (Homo sapiens), P33261; 96,000 tested, under 10 active; AID 1025, 2008;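 active = activation factor of at least 2 at 5 µM in the primary screen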;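 note: 0 = wells with 2.5 mM tranylcypromine and 1 = vehicle-only wells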
Target sequence (P33261 whole entry, looked up): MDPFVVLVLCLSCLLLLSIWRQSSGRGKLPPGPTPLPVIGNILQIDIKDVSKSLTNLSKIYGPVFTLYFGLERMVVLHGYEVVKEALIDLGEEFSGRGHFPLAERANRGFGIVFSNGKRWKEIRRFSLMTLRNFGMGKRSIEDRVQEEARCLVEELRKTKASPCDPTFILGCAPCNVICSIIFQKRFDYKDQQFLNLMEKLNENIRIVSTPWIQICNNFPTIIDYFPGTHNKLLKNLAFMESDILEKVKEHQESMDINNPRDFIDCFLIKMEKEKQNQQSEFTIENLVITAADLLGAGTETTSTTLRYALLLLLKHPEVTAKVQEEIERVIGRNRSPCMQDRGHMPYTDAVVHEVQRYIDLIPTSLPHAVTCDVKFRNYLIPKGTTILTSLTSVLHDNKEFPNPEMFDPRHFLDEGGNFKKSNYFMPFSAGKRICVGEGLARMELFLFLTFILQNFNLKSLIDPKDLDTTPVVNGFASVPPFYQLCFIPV
CYP2C19 inh: blockers of cytochrome P450 2C19 activity – biochemical, luminescence, ADME assay, primary screen; P33261; CYP2C19 Supersomes, luciferin-H EGE luminescence, 30 min; inhibition, % at 5 µM; 21% of 96,000 active; AID 778, 2007;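 active = CYP2C19 inhibition above a set limit at 5 µM in the primary screen, cut at about 50% in these data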;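 note: plate controls were negative control wells for no effect and 2.5 mM tranylcypromine positive control for full effect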
PostGolgi yeast: phenotypic screen on post-Golgi transport, primary screen; inhibition, % at 10 µM; 0.9% of 98,000 active; AID 739, 2007; post-Golgi transport phenotypic cell assay;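 note: yeast cells grown in 1536-well plates; yeast grown about 18 h at 30C before absorbance read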
An asterisk follows results filed as active; nt = no result shown. Cut-off read from the data, not from the text of the source, unless noted: active = inhibition above about 30%; inactive = the rest.

SMILES	PostGolgi ctrl	CYP2C9 inh	CYP2C9 activ	CYP2C19 activ	CYP2C19 inh	PostGolgi yeast
CC(=O)Nc1cccc(NC(=O)CSc2ncc(-c3ccc(Cl)cc3)n2Cc2ccco2)c1	36.7*	41.6	0.6	0.5	48.2	-3.6
CN1CCN(CCCCOc2ccc(F)cc2)CC1	4.1	-22.3	1.2	0.9	7.1	2.8
Cc1ccc(C2C(C(=O)c3sc(C)nc3C)=C(O)C(=O)N2CCN2CCOCC2)o1 (stereo not given)	21.8	21.6	0.8	1	-2.8	11.3
CC1CCN(C(=O)C(Cc2ccccc2)NS(=O)(=O)c2ccc3c(c2)oc(=O)n3C)CC1 (stereo not given)	4.7	12.5	0.9	0.6	36.0	8.4
CCC(C)NC(=O)CC1Oc2ccc(C)cc2NC1=O (stereo not given)	1.1	-26.6	1.3	0.9	13.6	-0.3
COc1ccc(C(=O)OC(C(=O)c2ccccc2)c2ccccc2)cc1 (stereo not given)	65.9*	78.1*	0.2	0.4	57.9*	-1.0
Cc1ccc(-c2nnc(C)c(N3CCOCC3)n2)cc1	-1.5	1.2	1	0.9	11.9	9.6
Cc1cc(NC(=O)Cc2cccs2)nn1CC(=O)NCc1ccco1	1.8	-11.3	1.1	1	0.7	-8.1
Cc1nnc(SCC(=O)N2CCN(Cc3ccccc3)CC2)s1	10.8	19.3	0.8	0.1	89.4*	21.6
CCOC(=O)NCc1ccc(S(=O)(=O)Nc2ccccc2C)cc1	6.7	24.6	0.8	0.3	68.6*	-5.4
CCN(CC)c1ccc(NC(=O)Cn2cc3c(n2)CCC(C)C3)c(C)c1 (stereo not given)	2.9	-4.9	1	0.9	10.2	-0.8
C=CCN1C(=O)CSc2ccc(C(=O)N3CCC(C)CC3)cc21	13.3	-11.1	1.1	0.8	16.5	-13.8
Cc1nn(-c2cccc(Cl)c2)c2c1C(c1ccncc1)C(C#N)=C(N)O2 (stereo not given)	8.0	62.4*	0.4	0.5	50.4*	-8.5
COc1ccccc1N1CCN(C2CCN(S(=O)(=O)c3ccc4ccccc4c3)CC2)CC1	16.8	-40.4	1.4	0.8	15.4	4.3
CCCCNC1C(CC)C(CCC)C(C#N)(C#N)C1(C#N)C#N (stereo not given)	18.7	-3.2	1	0.9	9.0	-5.7
CC(C)c1[nH]c(=O)c(C#N)c2c1CSC(C)(C)C2	-2.2	2.8	1	0.3	71.2*	12.7
CCc1c(C)nc2ncnn2c1N1CCCC(C(=O)Nc2cc(F)ccc2C)C1 (stereo not given)	8.6	84.6*	0.2	0.8	23.4	3.2
CCN(CC)S(=O)(=O)c1cccc2cc(C(=O)O)c(O)cc12	6.3	71.1*	0.3	1	4.0	22.2
Cc1ccc(OCC(=O)Nc2cccc3nsnc23)c(C)c1	5.0	7.5	0.9	0.3	73.6*	0.8
C=CCOC(=O)C1=C(C)NC(=S)NC1/C=C/c1ccccc1 (stereo not given)	19.3	64.9*	0.4	0.4	60.0*	-1.3
c1ccc(-n2c(-c3ccncc3)nnc2-c2cccs2)cc1	-1.4	54.0*	0.5	0.3	71.0*	-3.6
Cc1nonc1NC(=O)CSc1nc(C2CCCCC2)nc2ccccc12	3.6	50.1*	0.5	1	1.6	8.1
COc1ccc(C2=NOC(C(=O)NCc3ccccc3)C2)cc1 (stereo not given)	-9.9	-36.5	1.4	0.7	33.6	4.0
CCNS(=O)(=O)c1ccc(NC(=O)c2cccnc2)cc1	1.6	78.2*	0.2	1	-1.2	-6.5
CCN1CCc2c(sc3c2c(NCc2ccco2)nc2nnnn23)C1	-1.5	52.7*	0.5	0.6	41.8	6.4
CC1CCN(c2oc(-c3ccccc3Cl)nc2C#N)CC1	24.1	87.0*	0.1	0.1	86.5*	-3.0
Cc1c(C(=O)Nc2ccc(C(=O)O)cc2)cnn1C	24.1	-0.5	1	1.1	-6.3	8.7
COc1ccc(CNC(=O)C2CC(c3cccc([N+](=O)[O-])c3)=NO2)cc1 (stereo not given)	14.7	-13.4	1.1	0.8	22.1	-6.6
CCCN(CCC)S(=O)(=O)c1ccc(NS(C)(=O)=O)cc1	5.7	6.6	0.9	1.1	-12.3	4.1

Screening data from PubChem BioAssay.
